TLR9-MyD88 block: blocks human TLR9 binding to MyD88; Q9NR96+Q99836; inhibition, % at 4.98 µM; 340,000 tested, 0.21% active; AID 504734; CHO BLA complementation TLR9-MyD88, CCF4 FRET ratio;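 active = inhibition above the mean over all tested compounds plus 3 SD, cut at about 21% in these data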;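 also: 0% = DMSO only wells and 100% = clavulanate BLA inhibitor control wells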
LANA-H2B inh: blocks KSHV LANA binding to histone H2A/H2B | Q9QR71 | cell-free LANA-H2A/H2B peptide, fluorescence polarization | inhibition, % (concentration not given with the values) | 320,000 tested, 0.6% active; in the data active = inhibition mostly above about 10%, no sharp cut-off; inactive = mostly below about 6.7%
NOD2-RIPK2 inh: NOD2-RIPK2 protein interaction inhibition; O43353; CHO BLA complementation NOD2-RIPK2, CCF4 ratio; inhibition, % at 4.98 µM; 360,000 tested, 0.38% active; AID 624267; in the data active = inhibition above about 21%;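 also: 0% = vehicle only and 100% = reference blocker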
TLR4 MyD88 comp: blocks binding of human TLR4 to MyD88 | O00206+Q99836 | HeLa CL3-4 TLR4/MyD88 BLA complementation, FRET ratio | 200,000 tested, 0.18% active | inhibition, % at 8.4 µM; in the data active = inhibition above about 25%;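 also: 0% = vehicle and 100% = reference inhibitor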
Rtt109 Vps75: C. albicans Rtt109 histone acetyltransferase inhibition | AID 540336 | inhibition, % at 34.9 µM | 330,000 tested, 0.16% active | Q5AAJ8 | purified Rtt109/Vps75, ThioGlo CoA-SH fluorescence, 4 h;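 active = inhibition of at least 50% in every replicate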
m5-HT2A agonist: activates the mouse 5-HT2A serotonin receptor; 360,000 tested, 0.66% active; P35363; CHO-K1 mHTR2A beta-arrestin complementation, luminescence; percent of 30 µM serotonin response; activation, % at 7.6 µM;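 active = activation above a run cutoff, the mean activation of all tested compounds plus 3 SD, cut at about 14% in these data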;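 also: 0% = plate median of compound wells and 100% = 30 µM serotonin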
OPRM1 ag: activates human mu opioid receptor in HTR2A counterscreen. shares compounds with m5-HT2A agonist. U2OS OPRM1 beta-arrestin PathHunter, luminescence; DMSO 0%, DAMGO 9.3 µM 100%. activation, % at 9.3 µM. 2,300 tested, 5.3% active. AID 624380;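 active = mean activation above the mean of DMSO-only wells plus 3 SD, cut at about 0.5% in these data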
m5-HT2A ag conf: mouse HTR2A agonism confirmed | shares compounds with m5-HT2A agonist | CHO-K1 PathHunter beta-arrestin recruitment, luminescence; DMSO 0%, 30 µM serotonin 100% | activation, % at 7.6 µM | 2,300 tested, 19% active;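 active = mean activation across triplicates above the hit threshold derived in the original primary screen, cut at about 15% in these data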
Active calls of the source: *; nt = no result given. Compounds with a hit are over-represented: about 1.8% of the library has one in this group of screens.

SMILES	TLR9-MyD88 block	LANA-H2B inh	NOD2-RIPK2 inh	TLR4 MyD88 comp	Rtt109 Vps75	m5-HT2A agonist	OPRM1 ag	m5-HT2A ag conf
CCOC(=O)C1CCN(C(=O)CN2C(=O)CSc3ccc(S(=O)(=O)N4CCOCC4)cc32)CC1	-3	-1	-4	nt	-20	35*	0	-1
CCOC(=O)c1cnc(SCC(=O)OC)nc1N	-3	4	-3	-2	-4	26*	-1	-3
Oc1ccc(Nc2nnc(-c3ccc(O)cc3)c3ccccc23)cc1	-1	1	-2	-4	-1	11	nt	nt
CC(C)c1nc(SCC(=O)NCC2CCCO2)c2c(=O)n(C)c(=O)n(C)c2n1 (stereo unspecified)	-9	8	6	nt	-2	28*	-1	-4
CC(C)(C)NC(=O)C(c1cc2ccccc2o1)n1c(=O)c(-c2ccco2)nc2ccccc21 (stereo unspecified)	nt	nt	3	nt	nt	16*	-1	-4
CCCOc1nc2c(c(=O)n(C)c(=O)n2C)n1CCC	-7	-4	-6	2	-1	3	nt	nt
CC(/C=N/n1c(-c2ccncc2)n[nH]c1=S)=C\c1ccco1	nt	0	-11	nt	9	20*	-1	-3
COC(=O)Cc1ccc(OC(=O)c2cccc(S(=O)(=O)N3CCN(C)CC3)c2)cc1	-2	6	2	nt	-4	-10	nt	nt
Cc1ccncc1CNC(=O)c1ccccc1	-7	nt	-4	nt	-1	16*	0	0
CC(C)c1cc(C(C)C)c(S(=O)(=O)N2c3ccccc3[C@@]3(Br)C[C@H]4C(=O)N[C@@H](Cc5ccccc5)C(=O)N4[C@@H]23)c(C(C)C)c1	nt	0	nt	nt	nt	nt	nt	nt
COc1ccc(OC)c(NC(=O)C2(C)CCN2C(=O)C(C)(C)c2ccccc2)c1 (stereo unspecified)	nt	nt	-5	nt	nt	-5	nt	nt
Cc1ccc(S(=O)(=O)N2CCC(=O)CC2c2ccccc2)cc1 (stereo unspecified)	-1	nt	-7	nt	3	-3	nt	nt
O=c1c2ccccc2nc(-c2ccc([N+](=O)[O-])cc2)n1O	4	2	-7	0	2	16*	0	-2
Cc1ccc(N2CCN(C(=O)C3CCCN(c4ncnc5c4nc4n5CCCCC4)C3)CC2)c(C)c1 (stereo unspecified)	2	-2	-11	nt	13	15*	-1	-4
COc1ccc(OCC(=O)NC(=S)NNC(=O)COc2ccc(Br)cc2Cl)cc1	-4	-9	-6	-9	1	16*	-1	-3
Cc1cc(N2CCOCC2)nc2ccc(NC(=S)N3CCN(c4ccccc4)CC3)cc12	-14	4	-16	14	-2	-7	nt	nt
CC(C)(C)c1ccc(-n2nc(C(N)=O)c(O)cc2=O)cc1	9	-6	-2	-10	26	7	nt	nt
C=CCCC(=O)N1C[C@H]2CCN(C)[C@H]2C[C@H]1c1ccc(Br)cc1	nt	nt	8	nt	nt	-2	nt	nt
Cc1ccc(Nc2nc(N)nc(CN3CCN(c4ccccc4)CC3)n2)cc1Cl	1	-2	1	6	0	15*	0	70*
CC1C(c2ccccc2)=Nn2c(=O)n(-c3ccccc3)c(=O)n21 (stereo unspecified)	-5	nt	-2	nt	nt	9	nt	nt
Cc1cc(NC(=O)CCCn2nc([N+](=O)[O-])cc2C)no1	-8	1	-3	4	-7	-3	nt	nt
Cc1c(Cl)cccc1NC(=O)COC(=O)Cc1ccsc1	8	0	-7	nt	-5	16*	0	7
COc1cc2oc(=O)cc(CN3CCN(c4ccc(Cl)c(Cl)c4)CC3)c2cc1Cl	nt	nt	-3	nt	nt	25*	-1	9

From PubChem BioAssay
